From the supplement of paper PMC4100887
Where a name gives a salt, the structure may show the parent alone. ± gives the standard deviation of the averaged measurements.

What was measured:
IMR-90 = test: relative cell viability (ATPlite) vs untreated control (fraction); higher = less toxic; conditions: 1 µM; 72 h
K562 [1] = test: as above; conditions: 1 µM; 72 h
K562 [2] = test: relative cell viability (ATPlite) vs untreated control, with imatinib (fraction); higher = less toxic; conditions: 1 µM; 72 h; imatinib 0.125 µM

| SMILES | relative cell viability (IMR-90) | relative cell viability (K562 [1]) | relative cell viability (K562 [2]) |
| --- | --- | --- | --- |
| c1ccc(-c2cnc(Nc3ccc(OCCN4CCCC4)cc3)s2)cc1 [Flt-3 Inhibitor III] | 0.924 ± 0.052 | 0.916 ± 0.065 | 0.797 ± 0.031 |
| O=C(c1ccccc1)c1ccc(N2CCOCC2)cc1O [DNA-PK Inhibitor V] | 1.01 ± 0.094 | 0.878 ± 0.066 | 0.756 ± 0.03 |
| O=C1Cc2c([nH]c3ccc([N+](=O)[O-])cc23)-c2ccccc2N1 [Alsterpaullone] | 0.946 ± 0.067 | 0.906 ± 0.074 | 0.812 ± 0.026 |
| CCN(CC)CCNC(=O)c1c(C)[nH]c(/C=C2\C(=O)Nc3ccc(Cl)cc32)c1C | 0.92 ± 0.082 | 0.909 ± 0.062 | 0.799 ± 0.052 |
| O=C1Nc2ccc(Cl)cc2/C1=C/c1cc(Cl)c(O)c(Cl)c1 [PKR Inhibitor, Negative Control] | 0.968 ± 0.089 | 0.848 ± 0.072 | 0.721 ± 0.058 |
| CC(C)[C@H](CO)Nc1nc(Nc2cc(N)cc(Cl)c2)c2ncn(C(C)C)c2n1 [Aminopurvalanol A] | 0.837 ± 0.084 | 0.916 ± 0.037 | 0.796 ± 0.025 |
| CC[C@H](CO)Nc1nc(NCc2ccc(-c3ccccn3)cc2)c2ncn(C(C)C)c2n1 [CR8, (R)-Isomer] | 0.297 ± 0.51 | 0.0971 ± 0.02 | 0.0846 ± 0.015 |
| Nc1nc(Nc2ccc(S(N)(=O)=O)cc2)nn1C(=S)Nc1c(F)cccc1F [Cdk1/2 Inhibitor III] | 1.11 ± 0.082 | 0.0545 ± 0.0021 | 0.0471 ± 0.0048 |
| COc1ccc2c(c1)c(C1=C(c3c[nH]c4ccccc34)C(=O)NC1=O)cn2CCCN(C)C | 0.969 ± 0.082 | 0.872 ± 0.06 | 0.755 ± 0.051 |
| CC[C@H](CO)Nc1nc(NCc2ccccc2O)c2ncn(C(C)C)c2n1 [Olomoucine II] | 1.07 ± 0.073 | 0.758 ± 0.02 | 0.715 ± 0.028 |
| Brc1c(Br)c(Br)c2n[nH]nc2c1Br [Casein Kinase II Inhibitor I] | 1 ± 0.059 | 0.952 ± 0.068 | 0.833 ± 0.03 |
| Cc1nc(-c2ccccc2)c(-c2ccncc2)o1 | 1.02 ± 0.093 | 0.835 ± 0.077 | 0.649 ± 0.16 |
| COc1cc2ncn(-c3cc(OCc4ccccc4S(C)(=O)=O)c(C#N)s3)c2cc1OC [IKK-3 Inhibitor IX] | 1.02 ± 0.11 | 0.843 ± 0.084 | 0.764 ± 0.036 |
| Cn1sc(=O)n(Cc2ccccc2)c1=O [GSK-3b Inhibitor I] | 0.98 ± 0.13 | 0.793 ± 0.027 | 0.704 ± 0.031 |
| CCOc1nc(NC(=O)Cc2cc(OC)ccc2OC)cc(N)c1C#N [JNK Inhibitor VIII] | 0.992 ± 0.081 | 0.983 ± 0.035 | 0.769 ± 0.053 |
| O=C(c1cc2cc(O)ccc2[nH]1)c1cc2cc(O)ccc2[nH]1 [Flt-3 Inhibitor II] | 1.04 ± 0.085 | 0.461 ± 0.026 | 0.418 ± 0.035 |
| Nc1ncnc2c1c(I)cn2[C@@H]1O[C@H](CO)[C@@H](O)[C@H]1O [5-Iodotubercidin] | 0.745 ± 0.14 | 0.715 ± 0.12 | 0.702 ± 0.065 |
| O=c1cc(N2CCNCC2)oc2c(-c3ccccc3)cccc12 | 0.987 ± 0.049 | 0.828 ± 0.11 | 0.76 ± 0.034 |
| O=c1c2ccccc2[nH]c(=S)n1CCN1CCC(=C(c2ccc(F)cc2)c2ccc(F)cc2)CC1 [Diacylglycerol Kinase Inhibitor II] | 0.995 ± 0.097 | 0.867 ± 0.094 | 0.768 ± 0.07 |
| NCCCn1cc(C2=C(c3c[nH]c4ccccc34)C(=O)NC2=O)c2ccccc21 [Bisindolylmaleimide III, Hydrochloride] | 1.06 ± 0.088 | 0.88 ± 0.058 | 0.776 ± 0.042 |
| O=C(Nc1ccc(-c2cn[nH]c2)cc1)C1COc2ccccc2O1 (centres undefined) [Rho Kinase Inhibitor V] | 1.09 ± 0.066 | 0.824 ± 0.075 | 0.687 ± 0.028 |
| O=C(O)C=Cc1cc(Br)c(Br)c(Br)c1Br [Casein Kinase II Inhibitor III, TBCA] | 0.889 ± 0.14 | 0.988 ± 0.082 | 0.836 ± 0.044 |
| COc1cc2c(cc1OC)-c1[nH]nc(Nc3cccc(F)c3)c1C2 [PDGF Receptor Tyrosine Kinase Inhibitor IV] | 0.43 ± 0.07 | 0.0468 ± 0.0021 | 0.0404 ± 0.0032 |
| Cn1cc(C2=C(c3cn(CCCSC(=N)N)c4ccccc34)C(=O)NC2=O)c2ccccc21 | 0.967 ± 0.2 | 0.834 ± 0.1 | 0.733 ± 0.062 |
| CC(C)(C)c1nc2c3cc[nH]c(=O)c3c3cc(F)ccc3c2[nH]1 [JAK Inhibitor I] | 1.01 ± 0.045 | 0.796 ± 0.072 | 0.72 ± 0.035 |
| c1cc(-c2cnn3cc(-c4ccc(OCCN5CCCCC5)cc4)cnc23)ccn1 [AMPK Inhibitor, Compound C] | 0.86 ± 0.092 | 0.883 ± 0.072 | 0.834 ± 0.051 |
| c1nc2c(NC3CCCCC3)nc(Nc3ccc(N4CCOCC4)cc3)nc2[nH]1 [Reversine] | 0.936 ± 0.08 | 0.578 ± 0.048 | 0.398 ± 0.075 |
| CCC(CO)Nc1nc(NCc2ccccc2)c2ncn(C(C)C)c2n1 [Roscovitine, (S)-Isomer] | 1.04 ± 0.054 | 0.912 ± 0.081 | 0.729 ± 0.057 |
